Measurements from ChEMBL document CHEMBL3988442, “University of Dundee, Small-Polar-MMV Screening Library” (2021).
For some assays here: Potency and affinity values are given separately.

Experiments:
Design in all cases: scale not given: direction of the effect not stated beside the values
[1] = biological target: Protein translocase subunit SecA (Escherichia coli (strain K12)) (UniProt P10408); test: Assay to Identify E. coli SecA ATPase Inhibitors; format: functional; conditions: 30 µM
[2] = biological target: T1, Ubiquitin-activating enzyme e1, putative (Leishmania donovani (strain BPK282A1)) (UniProt E9BSI1); test: Leishmania donovani Ubiquitin Activating Enzyme (LdE1); format: functional; conditions: 30 µM
T1 sequence (whole entry): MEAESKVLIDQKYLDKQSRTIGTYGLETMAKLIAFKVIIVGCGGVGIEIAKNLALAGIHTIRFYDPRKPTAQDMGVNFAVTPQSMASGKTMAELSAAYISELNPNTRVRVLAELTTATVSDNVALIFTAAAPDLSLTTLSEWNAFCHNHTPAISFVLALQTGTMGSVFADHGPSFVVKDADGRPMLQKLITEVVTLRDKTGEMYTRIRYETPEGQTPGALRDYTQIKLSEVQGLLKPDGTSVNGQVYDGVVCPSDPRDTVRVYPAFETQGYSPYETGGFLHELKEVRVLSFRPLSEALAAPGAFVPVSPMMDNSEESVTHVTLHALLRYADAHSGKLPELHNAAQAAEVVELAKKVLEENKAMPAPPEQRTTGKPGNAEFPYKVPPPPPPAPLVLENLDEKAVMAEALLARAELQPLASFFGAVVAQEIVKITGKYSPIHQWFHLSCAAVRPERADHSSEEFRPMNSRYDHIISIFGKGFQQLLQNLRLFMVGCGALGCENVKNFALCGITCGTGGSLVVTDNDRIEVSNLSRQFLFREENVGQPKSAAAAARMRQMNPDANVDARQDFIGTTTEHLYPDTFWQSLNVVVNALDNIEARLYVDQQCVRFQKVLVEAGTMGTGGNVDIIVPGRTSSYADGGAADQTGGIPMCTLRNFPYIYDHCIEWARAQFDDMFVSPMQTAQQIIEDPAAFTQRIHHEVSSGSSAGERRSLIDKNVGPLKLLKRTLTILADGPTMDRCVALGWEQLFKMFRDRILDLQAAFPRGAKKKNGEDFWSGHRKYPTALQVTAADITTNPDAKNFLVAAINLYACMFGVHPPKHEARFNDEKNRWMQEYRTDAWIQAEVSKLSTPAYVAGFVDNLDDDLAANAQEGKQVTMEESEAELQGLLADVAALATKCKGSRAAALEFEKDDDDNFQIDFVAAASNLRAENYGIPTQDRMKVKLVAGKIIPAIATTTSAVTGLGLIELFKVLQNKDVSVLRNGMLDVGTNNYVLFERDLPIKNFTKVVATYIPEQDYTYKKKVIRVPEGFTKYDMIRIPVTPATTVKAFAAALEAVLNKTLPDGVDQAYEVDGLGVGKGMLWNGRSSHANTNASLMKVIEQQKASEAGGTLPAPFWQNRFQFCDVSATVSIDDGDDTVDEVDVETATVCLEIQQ

[3] = biological target: Sialic acid-binding Ig-like lectin 9 (Homo sapiens) (UniProt Q9Y336); test: Hs-Siglec9 ALPHAscreen SOP 20170721; conditions: 10 µM
Trypanosoma cruzi = test: Trypanosoma cruzi phosphomannomutase and mannose-1-phosphate guanylyltransferase assay; format: functional; conditions: 10 µM
[4] = biological target: T2, Arginase-2, mitochondrial (Homo sapiens) (UniProt P78540); test: in vitro enzyme assay to detect the production of urea directly proportional to the activity of Arginase II; format: functional; conditions: 33.3 µM; note: in the data most compounds retested in dose-response had high values
T2 sequence (whole entry): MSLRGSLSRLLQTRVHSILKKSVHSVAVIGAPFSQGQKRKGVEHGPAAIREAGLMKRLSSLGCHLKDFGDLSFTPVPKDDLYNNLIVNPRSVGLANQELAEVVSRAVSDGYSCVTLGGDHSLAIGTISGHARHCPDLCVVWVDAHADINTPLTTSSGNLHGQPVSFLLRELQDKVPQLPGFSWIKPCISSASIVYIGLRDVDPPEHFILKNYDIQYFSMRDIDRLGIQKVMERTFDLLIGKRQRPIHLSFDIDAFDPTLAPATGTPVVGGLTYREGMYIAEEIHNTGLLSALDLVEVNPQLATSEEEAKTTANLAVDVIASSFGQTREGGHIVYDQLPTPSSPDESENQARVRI

[5] = biological target: T3, Proteasome subunit beta (Trypanosoma cruzi) (UniProt O96673); test: Trypanosoma cruzi proteasome chymotrypsin-like activity (TcProtChymo) assay.; note: in the data most compounds retested in dose-response had high values; format: functional; conditions: 9.37 µM
T3 sequence (whole entry): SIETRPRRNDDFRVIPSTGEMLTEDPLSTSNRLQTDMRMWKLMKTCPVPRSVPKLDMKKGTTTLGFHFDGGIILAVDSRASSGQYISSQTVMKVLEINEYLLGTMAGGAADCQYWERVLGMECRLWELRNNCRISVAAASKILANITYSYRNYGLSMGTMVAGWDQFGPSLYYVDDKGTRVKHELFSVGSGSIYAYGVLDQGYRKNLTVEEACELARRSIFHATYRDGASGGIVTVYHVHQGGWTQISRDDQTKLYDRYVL

Homo sapiens = organism: Homo sapiens; test: To identify inhibition of the IFN signalling (Jak-Stat) pathway via expression of an eGFP reporter gene under the control of an IFN-stimulated response element (ISRE) containing MxA promoter.; format: functional; conditions: 30 µM
[6] = biological target: T4, Tyrosyl-tRNA synthetase, putative (Trypanosoma cruzi (strain CL Brener)) (UniProt Q4DSP6); test: Trypanosoma cruzi tyrosyl tRNA synthetase (TcYRS) _High Tyrosine SOP; format: functional; conditions: 30 µM; note: in the data most compounds retested in dose-response had high values
T4 sequence (whole entry): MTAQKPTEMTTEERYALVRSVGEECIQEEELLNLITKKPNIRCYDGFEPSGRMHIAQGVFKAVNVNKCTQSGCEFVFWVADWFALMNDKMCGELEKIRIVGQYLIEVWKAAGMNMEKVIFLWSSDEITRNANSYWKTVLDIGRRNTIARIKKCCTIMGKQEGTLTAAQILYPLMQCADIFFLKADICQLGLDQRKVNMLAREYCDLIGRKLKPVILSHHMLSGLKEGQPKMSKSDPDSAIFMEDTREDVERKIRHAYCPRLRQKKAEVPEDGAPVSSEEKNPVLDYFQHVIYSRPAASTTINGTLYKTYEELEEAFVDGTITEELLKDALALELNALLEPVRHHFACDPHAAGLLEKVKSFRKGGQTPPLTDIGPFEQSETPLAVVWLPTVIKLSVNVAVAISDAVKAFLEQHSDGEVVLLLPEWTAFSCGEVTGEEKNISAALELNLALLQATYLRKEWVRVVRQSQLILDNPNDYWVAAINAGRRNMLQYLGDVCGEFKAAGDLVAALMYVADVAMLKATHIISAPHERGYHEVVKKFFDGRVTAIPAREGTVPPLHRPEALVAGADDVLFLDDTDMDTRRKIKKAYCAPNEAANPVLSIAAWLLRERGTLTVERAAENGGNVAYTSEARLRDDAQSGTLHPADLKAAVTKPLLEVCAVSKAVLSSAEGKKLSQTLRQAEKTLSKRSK

[7] = biological target: T4, Tyrosyl-tRNA synthetase, putative (Trypanosoma cruzi (strain CL Brener)); test: Trypanosoma cruzi tyrosyl tRNA synthetase (TcYRS) SOP; format: functional; conditions: 30 µM
[8] = biological target: Chromo domain-containing protein 1 (Saccharomyces cerevisiae (strain ATCC 204508 / S288c) (Baker's yeast)) (UniProt P32657); test: ScCHD-1 Enzyme Inhibition Assay; format: functional; conditions: 30 µM; note: in the data most compounds retested in dose-response had high values
[9] = biological target: AMP-activated protein kinase, AMPK (Homo sapiens) (UniProt P54646+O43741+P54619+Q9UGJ0+Q9Y478+Q13131+Q9UGI9); test: AMP-dependent Kinase enzyme assay. An in vitro enzyme assay that detects ADP turnover that is directly proportional to AMPK activity. This uses naive AMPK that is activated during the assay with MK-8722; format: functional; conditions: 30 µM

Sialic acid-binding Ig-like lectin 9 (Homo sapiens), sequence (Q9Y336 whole entry): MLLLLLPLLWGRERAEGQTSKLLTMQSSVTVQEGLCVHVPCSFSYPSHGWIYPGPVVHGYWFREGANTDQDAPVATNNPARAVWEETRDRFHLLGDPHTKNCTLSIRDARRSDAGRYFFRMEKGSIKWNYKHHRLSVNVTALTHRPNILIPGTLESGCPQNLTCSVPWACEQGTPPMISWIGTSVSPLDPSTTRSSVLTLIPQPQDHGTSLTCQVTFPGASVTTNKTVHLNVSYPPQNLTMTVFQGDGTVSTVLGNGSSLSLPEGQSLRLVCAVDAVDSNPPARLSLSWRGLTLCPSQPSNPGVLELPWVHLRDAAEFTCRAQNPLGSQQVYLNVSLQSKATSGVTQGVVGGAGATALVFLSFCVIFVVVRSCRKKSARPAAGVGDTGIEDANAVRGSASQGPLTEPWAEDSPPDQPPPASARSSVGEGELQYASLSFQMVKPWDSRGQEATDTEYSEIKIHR
Chromo domain-containing protein 1 (Saccharomyces cerevisiae (strain ATCC 204508 / S288c) (Baker's yeast)), sequence (P32657 whole entry, the tested form may be a part): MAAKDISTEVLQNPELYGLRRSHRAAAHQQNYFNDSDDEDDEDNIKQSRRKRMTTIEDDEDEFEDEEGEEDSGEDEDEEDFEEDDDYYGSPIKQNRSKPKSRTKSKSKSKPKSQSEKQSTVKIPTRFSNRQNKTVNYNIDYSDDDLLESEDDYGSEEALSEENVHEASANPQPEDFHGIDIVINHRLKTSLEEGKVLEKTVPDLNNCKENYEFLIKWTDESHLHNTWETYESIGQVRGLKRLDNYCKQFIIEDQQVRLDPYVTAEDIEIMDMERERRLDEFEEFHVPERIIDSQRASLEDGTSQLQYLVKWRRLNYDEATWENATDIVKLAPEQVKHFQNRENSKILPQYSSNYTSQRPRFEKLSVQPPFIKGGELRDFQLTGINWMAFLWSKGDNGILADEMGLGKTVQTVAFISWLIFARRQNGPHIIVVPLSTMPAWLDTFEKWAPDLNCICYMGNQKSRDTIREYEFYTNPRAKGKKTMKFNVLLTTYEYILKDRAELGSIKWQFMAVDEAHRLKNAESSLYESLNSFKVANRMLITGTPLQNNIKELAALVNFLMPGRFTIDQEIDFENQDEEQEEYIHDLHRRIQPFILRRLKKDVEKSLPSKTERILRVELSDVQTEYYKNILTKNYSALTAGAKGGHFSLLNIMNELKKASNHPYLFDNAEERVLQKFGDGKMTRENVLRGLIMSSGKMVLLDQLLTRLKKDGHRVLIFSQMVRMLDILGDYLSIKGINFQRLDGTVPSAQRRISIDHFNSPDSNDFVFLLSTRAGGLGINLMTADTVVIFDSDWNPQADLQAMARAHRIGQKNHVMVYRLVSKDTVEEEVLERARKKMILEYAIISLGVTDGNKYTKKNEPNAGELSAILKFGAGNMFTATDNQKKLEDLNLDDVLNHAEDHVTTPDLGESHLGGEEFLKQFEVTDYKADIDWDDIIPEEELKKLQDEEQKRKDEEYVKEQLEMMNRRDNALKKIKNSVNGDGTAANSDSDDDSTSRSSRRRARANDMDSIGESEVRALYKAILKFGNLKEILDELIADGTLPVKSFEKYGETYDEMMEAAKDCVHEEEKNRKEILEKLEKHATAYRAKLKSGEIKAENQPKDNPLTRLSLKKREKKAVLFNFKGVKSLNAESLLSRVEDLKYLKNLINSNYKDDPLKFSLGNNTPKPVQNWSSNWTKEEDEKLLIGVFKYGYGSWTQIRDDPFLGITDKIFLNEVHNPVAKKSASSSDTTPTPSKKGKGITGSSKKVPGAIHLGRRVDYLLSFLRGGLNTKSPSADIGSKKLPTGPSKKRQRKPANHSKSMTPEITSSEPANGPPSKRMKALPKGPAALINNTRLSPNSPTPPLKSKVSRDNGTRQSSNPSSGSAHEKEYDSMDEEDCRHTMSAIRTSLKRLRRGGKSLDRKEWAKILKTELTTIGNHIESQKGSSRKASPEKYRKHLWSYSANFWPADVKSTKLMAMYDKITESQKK
Protein translocase subunit SecA (Escherichia coli (strain K12)), sequence (P10408 whole entry): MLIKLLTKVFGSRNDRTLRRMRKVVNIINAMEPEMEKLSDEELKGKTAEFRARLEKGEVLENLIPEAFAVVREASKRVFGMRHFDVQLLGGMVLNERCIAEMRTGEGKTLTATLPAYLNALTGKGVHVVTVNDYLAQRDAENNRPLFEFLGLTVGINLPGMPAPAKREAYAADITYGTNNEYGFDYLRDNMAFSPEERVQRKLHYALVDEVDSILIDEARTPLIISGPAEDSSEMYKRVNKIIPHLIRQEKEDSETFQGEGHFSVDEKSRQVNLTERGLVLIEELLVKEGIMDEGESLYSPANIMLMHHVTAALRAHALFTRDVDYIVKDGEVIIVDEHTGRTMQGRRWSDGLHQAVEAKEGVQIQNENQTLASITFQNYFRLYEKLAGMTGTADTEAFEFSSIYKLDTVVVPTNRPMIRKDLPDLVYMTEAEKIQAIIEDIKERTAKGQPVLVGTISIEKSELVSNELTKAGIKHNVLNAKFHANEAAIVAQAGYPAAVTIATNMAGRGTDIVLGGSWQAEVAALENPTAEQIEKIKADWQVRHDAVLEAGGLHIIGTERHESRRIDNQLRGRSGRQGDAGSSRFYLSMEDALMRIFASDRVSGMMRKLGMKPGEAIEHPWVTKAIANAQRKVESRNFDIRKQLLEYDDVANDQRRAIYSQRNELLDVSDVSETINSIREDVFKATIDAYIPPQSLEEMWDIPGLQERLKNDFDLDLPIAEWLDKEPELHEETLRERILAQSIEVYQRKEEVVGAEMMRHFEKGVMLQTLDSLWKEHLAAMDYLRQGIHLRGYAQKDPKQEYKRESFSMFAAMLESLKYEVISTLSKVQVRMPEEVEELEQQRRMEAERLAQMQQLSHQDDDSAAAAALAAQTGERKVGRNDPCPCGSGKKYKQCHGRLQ

Compound	Percent Effect [1]	Percent Effect [2]	Percent Effect [3]	Percent Effect (Trypanosoma cruzi)	Percent Effect [4]	Percent Effect [5]	Percent Effect (Homo sapiens)	Percent Effect [6]	Percent Effect [7]	Percent Effect [8]	Percent Effect [9]
CC(C)CNc1nc(C(=O)/N=c2\[nH]nc(C(C)(C)C)s2)cs1	2.26%	8.11%	-0.928%	-8.83%	1.75%	12.3%	19.4%	5.85%	17.1%	1.47%	–
COc1ccc(CN2C[C@@H]3COC[C@]3(CN(C)C)C2)cc1	-12.1%	-1.3%	-2.55%	1.07%	-1.22%	8.56%	-15%	4.74%	7.69%	-0.368%	–
CN(C)c1ccccc1C(=O)N1C[C@@H](CN2CCCCC2)[C@@H](CO)C1	-7.49%	2.7%	6.19%	7.27%	-5.25%	16.6%	-22.6%	3.72%	12.2%	-3.83%	–
CCc1nc(C2CCCN2C(=O)c2nc(C)n3ccccc23)no1 (stereo not drawn)	-0.63%	2.67%	-0.749%	-5.02%	4.43%	3.65%	15%	4.74%	5.13%	-15.8%	–
CN(C)CC1CN(Cc2coc(-c3cccs3)n2)CCO1 (stereo not drawn)	-1.09%	13.3%	-3.06%	-2.41%	2.22%	11.8%	15.3%	-0.526%	5.13%	-10.9%	–
CCS(=O)(=O)N(C)CC(=O)Nc1ccc(Br)cn1	-6.17%	26.7%	0.132%	-0.402%	-0.444%	18.2%	13.7%	1.58%	12.8%	-8.92%	–
O=C(c1ccc(OCC2CC2)nc1)N1CCCC(n2cncn2)C1 (stereo not drawn)	-1.42%	10.3%	-4.65%	-3.1%	7.79%	9.13%	19.1%	5.26%	13.2%	-4.21%	–
CC(C)(C)C(O)CN1CCN(C(=O)c2cccc3ncccc23)CC1 (stereo not drawn)	-3.23%	12.8%	-15.5%	-7.23%	-0.41%	8.11%	-0.457%	3.35%	10.8%	-6.72%	–
CN1CCC/C1=N\S(=O)(=O)c1ccc(NC(=O)CCc2cccs2)cc1	2.31%	20.8%	5.99%	2.05%	12.1%	5.79%	16.7%	7.84%	28.2%	-8.39%	–
CCCN1CCCn2nc(CNS(=O)(=O)c3cccc(C#N)c3)cc2C1	-7.29%	8.11%	11.2%	1.84%	2.45%	19.4%	9.83%	6.92%	21.9%	95%	–
Cc1cncc(C2CCCN(C(=O)c3c[nH]c(=O)[nH]c3=O)C2)n1 (stereo not drawn)	0.496%	9.33%	-0.809%	-4.14%	0.885%	7.06%	6.63%	4.23%	10%	-18.3%	–
O=c1c2ccccc2nc2n1C(CSc1ccc(Cl)cc1Cl)CN2 (stereo not drawn)	-1.78%	19.5%	-1.05%	-1.31%	5.94%	13.3%	32.9%	1.93%	10%	-2.41%	–
CCN(CC)C(CNC(=O)c1ccnc(N(C)C)c1)c1ccsc1 (stereo not drawn)	–	–	–	–	–	–	–	–	–	–	-4.85%
CC(C)c1cc(NC(=O)CN2CCNC(=O)C2)on1	-0.0493%	26%	-4.98%	-0.933%	-1.43%	11.2%	1.34%	7.84%	21.2%	-9.71%	–
CCn1cc(-c2cc(C(=O)N3CCOCC3)c3cc(Cl)ccc3n2)cn1	–	–	–	–	–	–	–	–	–	–	11.8%
CN(Cc1ccccc1)CC(O)Cn1cnc2ccccc2c1=O (stereo not drawn)	-0.933%	2.56%	0.642%	4.79%	9.84%	-2.13%	12.8%	0.478%	6.02%	0.379%	–
CCc1cc(O)nc(C2CCCN2C(=O)c2cc(C)no2)n1 (stereo not drawn)	-0.0921%	17.3%	-12.2%	-2.76%	-2.65%	11.3%	20.5%	-2.12%	5%	-14.2%	–
Cn1cc(CN2CCC3(CC2)CC(c2ccncc2)C(=O)N3)cn1 (stereo not drawn)	-3%	6.49%	-3.92%	-5.36%	2.02%	16.7%	-2.28%	3.68%	10.3%	-1.42%	–
CN(C)c1ccc(C(=O)N2CCN(Cc3cscn3)CC2)cc1F	0.885%	13%	8.14%	1.31%	3.07%	9.12%	-8.07%	-10.8%	23.5%	-2.52%	–
CN(C)CCCn1ccnc1C1CCCN(c2cc(N)ncn2)C1 (stereo not drawn)	-10.5%	2.7%	2.22%	-3.59%	-2.45%	4.97%	-11%	7.98%	4.88%	4.53%	–
CCCC(C)C(=O)N1CCC(n2cccc2C(=O)OC)CC1 (stereo not drawn)	-6.33%	10.4%	13.2%	-1.12%	1.43%	2.46%	31%	2.94%	9.41%	6.48%	–
NCC1Cc2cccc(-c3ccc(O)c(F)c3)c2O1 (stereo not drawn)	–	–	–	–	–	–	–	–	–	–	89.9%
CC(C(=O)N1CCCC1)N1CCC(c2nccn2Cc2cscn2)CC1 (stereo not drawn)	-2.34%	0%	12.9%	-3.4%	5.94%	13%	3.46%	6.92%	12.2%	-3.89%	–
